Test results taken from PubChem BioAssay (NCI).
This is part of a sample that, as a whole, favours compounds with a hit. Of some 79,000 tested, about 15% had one in any assay. Values without a mark were called inactive. Active and inactive are the calls of the source. No stated cut-off is given here; in the data, active means growth inhibition above about 70%; inactive means the rest.

How the values were obtained:
[1] = NCI Yeast Anticancer Drug Screen. Data for the rad50 strain (AID 155);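 further: 0% = growth of vehicle-only cultures of the same strain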; conditions: S. cerevisiae rad50 strain growth inhibition, stronger effect = higher value
Summary of the method: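 Inhibition values express reduced yeast growth in compound-treated cultures relative to vehicle-treated controls.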

[2] = NCI Yeast Anticancer Drug Screen. Data for the mec2-1 strain (AID 157); conditions: S. cerevisiae mec2-1 strain, stronger effect = higher value
Summary of the method: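 Mutant yeast (mec2-1) grown with compound; growth inhibition relative to vehicle control reported.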

[3] = NCI Yeast Anticancer Drug Screen. Data for the sgs1 mgt1 strain (AID 161);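 further: 0% = growth of cultures given vehicle only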; conditions: S. cerevisiae sgs1 mgt1 strain, stronger effect = higher value
Summary of the method: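 Yeast cells carrying a defined DNA-repair defect were exposed to test compounds. Growth inhibition was measured relative to vehicle-treated controls.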

[4] = NCI Yeast Anticancer Drug Screen. Data for the cln2 rad14 strain (AID 165);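 further: 0% = growth equal to vehicle treated cultures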; conditions: S. cerevisiae cln2 rad14 strain, stronger effect = higher value
Summary of the method: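 Readout is yeast growth inhibition versus vehicle-treated controls, using a strain with cln2 and rad14 alterations exposed to compound.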

[5] = NCI Yeast Anticancer Drug Screen. Data for the bub3 strain (AID 167); conditions: S. cerevisiae bub3 mutant strain, stronger effect = higher value
Summary of the method: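 Steps: expose the mutant yeast strain to compound; grow alongside vehicle-treated cultures; measure growth; express inhibition against the vehicle cultures.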

[6] = NCI Yeast Anticancer Drug Screen. Data for the mlh1 rad18 strain (AID 175); conditions: S. cerevisiae mlh1 rad18 strain growth inhibition, stronger effect = higher value
Summary of the method: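 Genetically defined yeast (DNA repair-deficient) exposed to compounds; growth inhibition determined relative to vehicle.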

[7] = at 5.0 µM (retest, dose inferred, filed as 0.5)
[8] = at 50.0 µM (retest, dose inferred, filed as 5.0)

| Compound | growth inhibition [1, 7] | growth inhibition [1, 8] | growth inhibition ([1]; at 50.0 µM) | growth inhibition [2, 7] | growth inhibition [2, 8] | growth inhibition ([2]; at 50.0 µM) | growth inhibition [3, 7] | growth inhibition [3, 8] | growth inhibition ([3]; at 50.0 µM) | growth inhibition [4, 7] | growth inhibition [4, 8] | growth inhibition ([4]; at 50.0 µM) | growth inhibition [5, 7] | growth inhibition [5, 8] | growth inhibition ([5]; at 50.0 µM) | growth inhibition [6, 7] | growth inhibition [6, 8] | growth inhibition ([6]; at 50.0 µM) |
| --- | --- | --- | --- | --- | --- | --- | --- | --- | --- | --- | --- | --- | --- | --- | --- | --- | --- | --- |
| N#Cc1snc2sc(=O)sc12 | 99% (active) | 100% (active) | 99.5% (active) | 100% (active) | 99% (active) | 99.7% (active) | 100% (active) | 100% (active) | 99.5% (active) | 99% (active) | 100% (active) | 99.2% (active) | 100% (active) | 99% (active) | 99.2% (active) | 100% (active) | 99% (active) | 99.5% (active) |
| CC(C)c1ccc(/C=C2\CSCC3=C2NC(=S)NC3c2ccc(C(C)C)cc2)cc1 (configuration not stated) | -6% | 83% (active) | 98.3% (active) | -17% | 92% (active) | 98.7% (active) | -13% | 87% (active) | 98.9% (active) | -3% | 83% (active) | 98.6% (active) | -13% | 95% (active) | 98.7% (active) | -4% | 94% (active) | 98.4% (active) |
| Cc1cc(-c2ccccc2)nc2nc3ccccc3n12 | 2% | 30% | 7.95% | 16% | 21% | 5.8% | -11% | 67% | 12.4% | 14% | 43% | -30.7% | 21% | 82% (active) | 29.2% | -6% | 45% | 31.6% |
| CCOC(=O)C1SC(=Nc2ccc(Cl)cc2)N=C1C (configuration not stated) | 14% | 56% | 88.8% (active) | 27% | 37% | 91.7% (active) | 26% | 71% (active) | 89.8% (active) | 11% | 66% | 90% (active) | 19% | 69% | 88.8% (active) | 34% | 66% | 89.6% (active) |
| O=C(NNc1ccc(F)cc1)C12CC3CC(CC(C3)C1)C2 | 9% | 90% (active) | 98.4% (active) | 3% | 68% | 17.8% | 4% | 98% (active) | 53.2% | 4% | 57% | 27.1% | -3% | 97% (active) | 98.3% (active) | 2% | 98% (active) | 27.1% |
| CC1N=C(Cc2ccccc2)SC1C (configuration not stated) | -2% | 81% (active) | 74.5% (active) | -5% | 85% (active) | 86.1% (active) | 0% | 87% (active) | 86.8% (active) | -9% | 85% (active) | 88% (active) | 0% | 83% (active) | 88.3% (active) | -1% | 84% (active) | 85.8% (active) |
| CCN(CC)CCN1C(=O)c2c(c3c4cccc(Cl)c4n(C4OC(CO)C(OC)C(O)C4O)c3c3[nH]c4c(Cl)cccc4c23)C1=O (configuration not stated) | 88% (active) | 97% (active) | 84% (active) | 56% | 98% (active) | 87.3% (active) | 21% | 96% (active) | 90.5% (active) | 67% | 90% (active) | 89.5% (active) | 43% | 97% (active) | 89.2% (active) | 76% (active) | 97% (active) | 91% (active) |
| CCN(CC)CC(O)CNc1ccc(C)c2sc3ccccc3c(=O)c12 (configuration not stated) | 12% | 99% (active) | 99.8% (active) | 7% | 99% (active) | 99.8% (active) | 28% | 100% (active) | 95.2% (active) | 12% | 99% (active) | 99.5% (active) | 10% | 99% (active) | 99.5% (active) | 14% | 99% (active) | 99.8% (active) |
| C[N+](C)=c1ccc2nc3c(cc(NCCCNc4cc5oc6cc(=[N+](C)C)ccc-6nc5c5ccccc45)c4ccccc43)oc-2c1 | -28% | 79% (active) | 75.8% (active) | -7% | 80% (active) | 51% | -15% | 70% (active) | 67.5% | -29% | 53% | 39.5% | -18% | 72% (active) | 64% | -15% | 74% (active) | 65.1% |
